# Measured values: PubChem BioAssay
# Several values for one entry are separate records, joined by “and”; a condition that tells them apart may be missing. Identical values can stand only once. Activity calls are given as the source filed them. Unless noted, no stated cut-off is given here; in the data, active means inhibition above about 80%; inactive means the rest.
# What was measured:
# [1] = growth inhibition, single agent or in combination, cell-based, chromothripsis tumors, cisplatin or BGB combos (AID 1671449); conditions: LFS_MB_P medulloblastoma cells;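 further: cells exposed for 96 hours; 0% = vehicle DMSO and 100% = killing by high DMSO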
# [2] = growth inhibition, single agent and combos, cell-based, chromothripsis tumors, cisplatin or BGB combos (AID 1671450); conditions: HDN33 neuroblastoma cells, stronger effect = higher value;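 further: cells exposed to compound for four days; 0% = vehicle DMSO and 100% = cell killing by high DMSO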
# [3] = growth inhibition, single agents and combos, ICB984, cell-based, cisplatin or BGB combos, synergistic combos for chromothripsis tumors (AID 1671451; call rule not given here;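 further: cells exposed for 96 hours before readout; 0% = vehicle DMSO and 100% = killing by high DMSO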); conditions: ICB984 medulloblastoma cells, drug combinations, stronger effect = higher value
# [4] = growth inhibition, single agents and combos, LFS_MB_1R, cell-based, cisplatin or BGB combos, synergistic combos for chromothripsis tumors (AID 1671452); conditions: LFS_MB_1R medulloblastoma cells, stronger effect = higher value;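 further: cells exposed for 96 hours before readout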
# [5] = growth inhibition, single agents and combos, HTB85, cell-based, BGB or cisplatin IC20 combos, synergistic combos for chromothripsis tumors (AID 1671453); conditions: HTB85 osteosarcoma cells, drug combinations, stronger effect = higher value;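 further: cells exposed for 96 hours before readout; 0% = vehicle DMSO and 100% = high DMSO killing control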
# [6] = growth inhibition, single agents and combos, CRL2098, cell-based, BGB or cisplatin IC20 combos, synergistic combos for chromothripsis tumors (AID 1671454); conditions: CRL2098 osteosarcoma cells, drug combinations, stronger effect = higher value;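 further: cells exposed for 96 h before readout; 0% = vehicle DMSO and 100% = killing by high DMSO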
# [7] = growth inhibition, single agents and combos, HD-MB03, cell-based, BGB or cisplatin IC20 combos, synergistic combos for chromothripsis tumors (AID 1671455; in the data active means inhibition above about 83%;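 further: 0% = vehicle DMSO and 100% = high DMSO as cytotoxic control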); conditions: HD-MB03 medulloblastoma cells, stronger effect = higher value
# [8] = growth inhibition, single agents and combos, UWB1.289, cell-based, BGB or cisplatin combos, synergistic combos for chromothripsis tumors (AID 1671456); conditions: UWB1.289 ovarian carcinoma cells, stronger effect = higher value;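 further: cells exposed to compound for four days; 0% = vehicle DMSO and 100% = killing by high DMSO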
# [9] = growth inhibition, single agents and combos, LFS_MB_2R, cell-based, cisplatin combos, synergistic combos for chromothripsis tumors (AID 1671457); conditions: LFS_MB_2R medulloblastoma cells, stronger effect = higher value;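 further: cells exposed to compound for four days before readout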
# [10] = growth inhibition, MDA-MB-436, cell-based, BGB or cisplatin combos, synergistic combos for chromothripsis tumors (AID 1671458; call rule not given here;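 further: cells exposed for 96 hours; 0% = vehicle DMSO and 100% = killing by high DMSO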); conditions: MDA-MB-436 breast carcinoma growth inhibition, drug combinations, stronger effect = higher value
# [11] = UWB1.289_BRCA1 ovarian cancer growth, cell-based, BGB or cisplatin combinations (AID 1671459); conditions: UWB1.289 BRCA1 ovarian carcinoma, drug combinations, stronger effect = higher value
# [12] = drug combination toxicity in non-malignant astrocytes – cell-based, BGB or cisplatin IC20 combos, cytotoxicity control for chromothriptic childhood tumor combination screen (AID 1671460); conditions: Human astrocytes, viability inhibition, drug combinations, at 0.5 µM, stronger effect = higher value;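 further: cells exposed to compounds for 96 hours before viability readout; 0% = vehicle and 100% = killing control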
# [13] = BT084 cell growth, single and combined drugs, ICGC_MB145, cisplatin and BGB IC40 combos (AID 1671461); conditions: BT084 medulloblastoma cells, drug combinations, stronger effect = higher value;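 further: cells exposed to drugs for 96 hours; 0% = vehicle DMSO and 100% = high DMSO full killing control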
# [14] = RCMB18 cell growth, single agent and combined, cisplatin and BGB IC40 combos (AID 1671462); conditions: RCMB18 medulloblastoma cells, stronger effect = higher value;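 further: cells exposed to compound for four days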
# [15] = CRL1545 cell growth, single agent and combined, cisplatin and BGB IC20 combos (AID 1671464); conditions: CRL1545 osteosarcoma cells, stronger effect = higher value;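 further: cells exposed to compound for 96 hours before readout; 0% = vehicle DMSO and 100% = high DMSO killing control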
# [16] = at 0.5 µM, stronger effect = higher value
# [17] = measured here: combination with BGB IC20, at 0.005 µM
# [18] = measured here: combination with BGB IC40, at 0.005 µM
# [19] = measured here: combination with BGB IC40, at 0.05 µM
# [20] = measured here: combination with cisplatin, at 0.5 µM, stronger effect = higher value
# [21] = measured here: combination with cisplatin, at 5 µM, stronger effect = higher value
# [22] = measured here: with BGB IC20 combination, at 0.5 µM
# [23] = measured here: with cisplatin IC20 combination, at 0.5 µM
# [24] = measured here: 5 uM single agent, at 5 µM
# [25] = measured here: combination with cisplatin, at 0.5 µM
# [26] = measured here: combination with cisplatin, at 5 µM
# [27] = measured here: with BGB IC20, at 0.5 µM
# [28] = measured here: with BGB IC20, at 5 µM
# [29] = measured here: with cisplatin IC20, at 0.5 µM
# [30] = measured here: with cisplatin IC20, at 5 µM
# [31] = measured here: combination with BGB at IC20, at 0.5 µM
# [32] = measured here: combination with cisplatin at IC20, at 0.5 µM
# [33] = measured here: combo with BGB at IC20, at 0.5 µM
# [34] = measured here: combo with cisplatin at IC20, at 0.5 µM
# [35] = measured here: inhibition with BGB combination, at 0.05 µM
# [36] = measured here: inhibition with cisplatin combination, at 0.05 µM
# [37] = measured here: BGB combination, at 0.5 µM
# [38] = measured here: BGB combination, at 5 µM
# [39] = measured here: cisplatin combination, at 0.5 µM
# [40] = measured here: cisplatin combination, at 5 µM
# [41] = BGB combination, concentration series, at 5 µM
# [42] = cisplatin combination, concentration series, at 5 µM
# [43] = measured here: combo with BGB IC20
# [44] = measured here: combo with cisplatin IC20
# [45] = cisplatin combination, at 0.5 µM
# [46] = measured here: BGB IC40 combination 0.05 uM, at 0.05 µM
# [47] = measured here: BGB IC40 combination, at 0.05 µM
compound,measurement,setting,value
CN(C)C(=S)NN=C(c1ccccn1)c1ccccn1,inhibition,[1]; [16],9.49% (inactive)
same,inhibition,[1]; [17],65.9%
same,inhibition,[1]; [18],60.3%
same,inhibition,[1]; [19],73.6%
same,inhibition,[1]; [20],14.7%
same,inhibition,[1]; [21],65.2%
same,inhibition,"[2]; BGB combo, at 5 µM",93.5%
same,inhibition,[2]; at 0.5 µM,96.3% (active)
same,inhibition,"[2]; cisplatin combo, at 5 µM",96.8%
same,inhibition,[2]; [22],96.5%
same,inhibition,[2]; [23],96.3%
same,inhibition,"[2]; single agent, at 5 µM",95.4%
same,inhibition,"[3]; BGB IC20 combo, at 0.005 µM",49.9%
same,inhibition,"[3]; BGB IC40 combo, at 0.005 µM",48.2%
same,inhibition,"[3]; BGB IC40 combo, at 0.05 µM",88.6%
same,inhibition,[3]; at 0.5 µM,-3.29% (inactive)
same,inhibition,"[3]; cisplatin combo, at 0.05 µM",88.1%
same,inhibition,"[3]; cisplatin combo, at 0.5 µM",-11.8%
same,inhibition,"[3]; cisplatin combo, at 5 µM",27.2%
same,inhibition,[3]; [24],32%
same,inhibition,[4]; at 0.5 µM,82.5% (active)
same,inhibition,[4]; [19],62.2%
same,inhibition,[4]; [25],96.8%
same,inhibition,[4]; [26],91.5%
same,inhibition,[5]; at 0.5 µM,89.9% (active)
same,inhibition,[5]; [27],85.2%
same,inhibition,[5]; [28],92.5%
same,inhibition,[5]; [29],91%
same,inhibition,[5]; [30],88.7%
same,inhibition,"[5]; single agent, at 5 µM",90.5%
same,inhibition,[6]; at 0.5 µM,98% (active)
same,inhibition,[6]; [31],97.8%
same,inhibition,[6]; [32],98.6%
same,inhibition,[7]; at 0.5 µM,86.8% (active)
same,inhibition,[7]; [33],70.3%
same,inhibition,[7]; [34],93.8%
same,inhibition,[8]; at 0.5 µM,88% (active)
same,inhibition,[8]; [35],90.6%
same,inhibition,[8]; [36],92.1%
same,inhibition,[9]; at 0.5 µM,61.3% (inactive)
same,inhibition,[9]; [25],70.1%
same,inhibition,[9]; [26],64.5%
same,inhibition,[10]; at 0.5 µM,81.2% (active)
same,inhibition,[10]; [37],73.4%
same,inhibition,[10]; [38],86%
same,inhibition,[10]; [39],85.1%
same,inhibition,[10]; [40],93.7%
same,inhibition,[11]; [41],121%
same,inhibition,[11]; at 0.5 µM,87% (active)
same,inhibition,[11]; [42],127%
same,inhibition,[12],77.8% (inactive)
same,inhibition,[12]; [43],77.7%
same,inhibition,[12]; [44],72.8%
same,inhibition,[13]; at 0.5 µM,72.7% (inactive)
same,inhibition,[13]; [45],77.7%
same,inhibition,"[13]; cisplatin combination, at 5 µM",74%
same,inhibition,[13]; [46],80.3%
same,inhibition,"[13]; single agent, at 5 µM",83.9%
same,inhibition,[14]; at 0.5 µM,82.2% (active)
same,inhibition,"[14]; cisplatin combo, at 5 µM",90.5%
same,inhibition,[14]; [47],80.1%
same,inhibition,[14]; [25],86%
same,inhibition,"[14]; single agent, at 5 µM",94.3%
same,inhibition,[15]; at 0.5 µM,96.9% (active)
same,inhibition,[15]; [22],97.1%
same,inhibition,[15]; [23],96.8%
same,inhibition,"[15]; single agent, at 0.05 µM",88.4%
same,inhibition,"[15]; single agent, at 5 µM",89.2%
COc1cccc2c1C(=O)c1c(O)c3c(c(O)c1C2=O)CC(O)(C(=O)CO)CC3OC1CC(N)C(O)C(C)O1 (stereo unspecified),inhibition,[1]; [21],118% and 119% and 108%
same,inhibition,"[2]; single agent, at 5 µM",99.7% and 99.6%
same,inhibition,[5]; at 0.5 µM,98.7% (active) and 98.9% (active) and 98.5% (active)
same,inhibition,[5]; [30],99.4% and 99.6% and 99.7%
same,inhibition,"[15]; single agent, at 5 µM",99.7% and 99.6% and 99.8%
C=C(C)C1CCC2(C(=O)O)CCC3(C)C(CCC4C5(C)CCC(O)C(C)(C)C5CCC43C)C12 (stereo unspecified),inhibition,[1]; [16],-26.5% (inactive)
same,inhibition,[1]; [17],-25.5%
same,inhibition,[1]; [18],15.5%
same,inhibition,[1]; [19],-1.2%
same,inhibition,[1]; [20],-45.1%
same,inhibition,[1]; [21],-28.2%
same,inhibition,"[2]; BGB combo, at 5 µM",-9.64%
same,inhibition,[2]; at 0.5 µM,-2.09% (inactive)
same,inhibition,"[2]; cisplatin combo, at 5 µM",-9.94%
same,inhibition,[2]; [22],-1.87%
same,inhibition,[2]; [23],-3.24%
same,inhibition,"[2]; single agent, at 5 µM",-1.41%
same,inhibition,"[3]; BGB IC20 combo, at 0.005 µM",-15.2%
same,inhibition,"[3]; BGB IC40 combo, at 0.005 µM",-18.6%
same,inhibition,"[3]; BGB IC40 combo, at 0.05 µM",9.33%
same,inhibition,[3]; at 0.5 µM,-29.1% (inactive)
same,inhibition,"[3]; cisplatin combo, at 0.05 µM",9.33%
same,inhibition,"[3]; cisplatin combo, at 0.5 µM",-38%
same,inhibition,"[3]; cisplatin combo, at 5 µM",-7.17%
same,inhibition,[3]; [24],-4.58%
same,inhibition,[4]; at 0.5 µM,-20% (inactive)
same,inhibition,[4]; [19],-20.5%
same,inhibition,[4]; [25],-33%
same,inhibition,[4]; [26],-12.9%
same,inhibition,[5]; at 0.5 µM,-2.9% (inactive)
same,inhibition,[5]; [27],-17.7%
same,inhibition,[5]; [28],-3.73%
same,inhibition,[5]; [29],-4.54%
same,inhibition,[5]; [30],5.41%
same,inhibition,"[5]; single agent, at 5 µM",-0.003%
same,inhibition,[6]; at 0.5 µM,-11.7% (inactive)
same,inhibition,[6]; [31],-25.6%
same,inhibition,[6]; [32],19.7%
same,inhibition,[7]; at 0.5 µM,-2.78% (inactive)
same,inhibition,[7]; [33],-2.46%
same,inhibition,[7]; [34],-4.95%
same,inhibition,[8]; at 0.5 µM,0.66% (inactive)
same,inhibition,[8]; [35],-7.77%
same,inhibition,[8]; [36],-4.44%
same,inhibition,[9]; at 0.5 µM,0.87% (inactive)
same,inhibition,[9]; [25],-5.32%
same,inhibition,[9]; [26],12.1%
same,inhibition,[10]; at 0.5 µM,-18.9% (inactive)
same,inhibition,[10]; [37],-9.2%
same,inhibition,[10]; [38],-5.74%
same,inhibition,[10]; [39],-43.5%
same,inhibition,[10]; [40],3.21%
same,inhibition,[11]; [41],-4.55%
same,inhibition,[11]; at 0.5 µM,-1.24% (inactive)
same,inhibition,[11]; [42],-5.38%
same,inhibition,[12],6.79% (inactive)
same,inhibition,[12]; [43],-11.2%
same,inhibition,[12]; [44],21%
same,inhibition,[13]; at 0.5 µM,-12.4% (inactive)
same,inhibition,[13]; [45],-2.33%
same,inhibition,"[13]; cisplatin combination, at 5 µM",-35.9%
same,inhibition,[13]; [46],10.4%
same,inhibition,"[13]; single agent, at 5 µM",-5.82%
same,inhibition,[14]; at 0.5 µM,-0.59% (inactive)
same,inhibition,"[14]; cisplatin combo, at 5 µM",-5.83%
same,inhibition,[14]; [47],12.3%
same,inhibition,[14]; [25],-32.4%
same,inhibition,"[14]; single agent, at 5 µM",7.3%
same,inhibition,[15]; at 0.5 µM,-2.94% (inactive)
same,inhibition,[15]; [22],-13.1%
same,inhibition,[15]; [23],2.15%
same,inhibition,"[15]; single agent, at 0.05 µM",-25.4%
same,inhibition,"[15]; single agent, at 5 µM",16.8%
